From the supplement of paper PMC11738630

Test system: Salmonella enterica serovar Typhimurium 14028s
Experiment: approximate change in surviving CFU after surface colonization relative to water-only control (log10 CFU/mL change); higher = more surviving bacteria (less inhibition of surface colonization)
Conditions: not stated (Biolog proprietary concentration), surface: plastic 96-well plate, 20-24 h at 25 °C

NCCc1ccc(O)cc1 [Tyramine]
approximate change in surviving CFU (log10) (Biolog plate: PM1, Biolog well: H4): 0.537 | approximate change in surviving CFU (log10) (Biolog plate: PM3, Biolog well: E3): -1.37

NC(=O)[C@H]1O[C@@H](O)[C@H](O)[C@@H](O)[C@@H]1O [Glucuronamide]
approximate change in surviving CFU (log10) (Biolog plate: PM1, Biolog well: H7): 1.03 | approximate change in surviving CFU (log10) (Biolog plate: PM3, Biolog well: E6): 0.622

CC(=O)N[C@H]1C(O)O[C@H](CO)[C@H](O)[C@@H]1O (stereo partly drawn) [N-Acetyl-D-Galactosamine]
approximate change in surviving CFU (log10) (Biolog plate: PM2, Biolog well: B1): 0.622 | approximate change in surviving CFU (log10) (Biolog plate: PM3, Biolog well: E12): -0.129

CC(N)=O [Acetamide]
approximate change in surviving CFU (log10) (Biolog plate: PM2, Biolog well: G1): -0.365 | approximate change in surviving CFU (log10) (Biolog plate: PM3, Biolog well: E4): -1.76

N=C(N)NCCC[C@H](N)C(=O)O [L-Arginine]
approximate change in surviving CFU (log10) (Biolog plate: PM2, Biolog well: G4): 0.966 | approximate change in surviving CFU (log10) (Biolog plate: PM3, Biolog well: A8): 0.236

NCC(=O)O [Glycine]
approximate change in surviving CFU (log10) (Biolog plate: PM2, Biolog well: G5): 0.494 | approximate change in surviving CFU (log10) (Biolog plate: PM3, Biolog well: B2): 0.15

N[C@@H](Cc1c[nH]cn1)C(=O)O [L-Histidine]
approximate change in surviving CFU (log10) (Biolog plate: PM2, Biolog well: G6): 1.01 | approximate change in surviving CFU (log10) (Biolog plate: PM3, Biolog well: B3): 0.279

N[C@@H](CCO)C(=O)O [L-Homoserine]
approximate change in surviving CFU (log10) (Biolog plate: PM2, Biolog well: G7): 0.923 | approximate change in surviving CFU (log10) (Biolog plate: PM3, Biolog well: C11): 0.365

CC[C@H](C)[C@H](N)C(=O)O [L-Isoleucine]
approximate change in surviving CFU (log10) (Biolog plate: PM2, Biolog well: G9): 0.794 | approximate change in surviving CFU (log10) (Biolog plate: PM3, Biolog well: B4): -0.0429

CC(C)C[C@H](N)C(=O)O [L-Leucine]
approximate change in surviving CFU (log10) (Biolog plate: PM2, Biolog well: G10): 0.451 | approximate change in surviving CFU (log10) (Biolog plate: PM3, Biolog well: B5): -0.236

CSCC[C@H](N)C(=O)O [L-Methionine]
approximate change in surviving CFU (log10) (Biolog plate: PM2, Biolog well: G12): 0.365 | approximate change in surviving CFU (log10) (Biolog plate: PM3, Biolog well: B7): -0.88

NCCC[C@H](N)C(=O)O [L-Ornithine]
approximate change in surviving CFU (log10) (Biolog plate: PM2, Biolog well: H1): 0.708 | approximate change in surviving CFU (log10) (Biolog plate: PM3, Biolog well: C12): 0.172

N[C@@H](Cc1ccccc1)C(=O)O [L-Phenylalanine]
approximate change in surviving CFU (log10) (Biolog plate: PM2, Biolog well: H2): -0.322 | approximate change in surviving CFU (log10) (Biolog plate: PM3, Biolog well: B8): -0.215

O=C1CC[C@@H](C(=O)O)N1 [L-Pyroglutamic Acid]
approximate change in surviving CFU (log10) (Biolog plate: PM2, Biolog well: H3): -0.0858 | approximate change in surviving CFU (log10) (Biolog plate: PM3, Biolog well: D3): -0.258

CC(C)[C@H](N)C(=O)O [L-Valine]
approximate change in surviving CFU (log10) (Biolog plate: PM2, Biolog well: H4): 0.15 | approximate change in surviving CFU (log10) (Biolog plate: PM3, Biolog well: C2): -0.386

NCCCCN [Putrescine]
approximate change in surviving CFU (log10) (Biolog plate: PM2, Biolog well: H8): 0.322 | approximate change in surviving CFU (log10) (Biolog plate: PM3, Biolog well: D11): -0.3
